# Screening results deposited in PubChem BioAssay by several laboratories.
# Mtb betalactam = beta-lactam sensitization of Mtb H37Rv, H37Rv. M. tuberculosis H37Rv growth with meropenem, percent inhibition. inhibition, % at 25 µM. actives 0.27% (n = 330,000);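 also: growth measured after seven days incubation then overnight dye step; 0% = bacteria only wells and 100% = bacteria with antibiotic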
# RecA intein inh = Mtb RecA intein splicing inhibitors, primary screen, biochemical, fluorescence, HTS; actives 0.75% (n = 290,000); inhibition, % (concentration not given with the values); cell-free RecA intein splicing; in the data active = inhibition above about 30%; inconclusive = no clear call, values can overlap the other calls;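 also: 0% = vehicle wells and 100% = reference inhibitor control wells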
# TcdB GH inh = TcdB glycohydrolase inhibitors, primary screen, biochemical, single point, plate reader; Toxin B (Clostridioides difficile), P18177; TcdB glycohydrolase enzymatic assay; inhibition, % at 9.99 µM; actives 0.24% (n = 350,000); in the data active = inhibition above about 10%
# Mtb UGM inh = M. tuberculosis UGM enzyme inhibitors, primary screen, biochemical, fluorescence polarization, single point | purified UGM, fluorescence polarization probe displacement | UDP-galactopyranose mutase (Mycobacterium tuberculosis (strain ATCC 25618 / H37Rv)), … | actives 0.06% (n = 320,000) | inhibition, % at 10 µM; in the data active = inhibition above about 10%, passing the limit was not always enough; inconclusive = no clear call, values can overlap the other calls
# MazEF act = activators of E. coli MazEF toxin-antitoxin RNase, primary screen, biochemical, fluorescence, uHTS | Endoribonuclease toxin MazF (Escherichia coli (strain K12)), P0AE70 | FAM/BHQ RNA-DNA oligo cleavage fluorescence, 5 h | activation, % at 20 µM | actives 0.32% (n = 350,000) | AID 504720, 2011; in the data active = activation above about 50%
# Rv3671c inh = Rv3671c serine protease inhibitors, primary screen, biochemical, fluorescence polarization, M. tuberculosis H37Rv. inhibition, % at 5.96 µM. actives 0.048% (n = 320,000). AID 2606, 2010; in the data active = inhibition above about 38%;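 also: extracellular domain of Rv3671c used as enzyme; 0% = enzyme with DMSO and 100% = no enzyme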
# GFP chromo cs = counter-screen: blocks GFP chromophore formation, dose response, counter-screen, biochemical, fluorescence, homogeneous; shares compounds with RecA intein inh; cell-free GFP chromophore formation; EC50, µM; actives 83% (n = 2,100); AID 434968, 2010
# An asterisk follows results filed as active; ? = inconclusive; / = no result shown. An excerpt weighted towards active compounds, which were near 0.97% of everything screened. Unless noted, no rule for the calls is given here.
SMILES,Mtb betalactam,RecA intein inh,TcdB GH inh,Mtb UGM inh,MazEF act,Rv3671c inh,GFP chromo cs
CC=Cc1ccc2n(c1=O)C[C@H]1[C@H](CO)[C@@H](C(=O)Nc3ccc(-c4ccccc4)cc3)N(CC)[C@@H]21 (mixture of isomers),/,/,-2,/,/,/,/
CCc1cc(C(=O)c2ccc(C)cc2)c(NC(=O)CCl)s1,97,74*,0,61*,-4,-8,14*
COC(=O)C1=NN(C(C)=O)C2(CC(=O)N(c3cc(C)cc(C)c3)C2=O)C1 (configuration not stated),-9,30*,0,2,3,0,>38
O=c1cc(-c2ccc(F)cc2)[nH][nH]1,5,98*,/,0,3,-166,2.3*
CN(C)/N=C/c1ccc([N+](=O)[O-])cc1[N+](=O)[O-],1,-3,1,2,3,2,/
COc1cccc(CN2CC3(CN(CC4CCOCC4)C3)c3c([nH]c4cc(OC)ccc34)[C@H]2CO)c1,/,/,0,/,/,/,/
COc1ccc(-c2csc(CCN3N=C(C)CC3=O)n2)cc1,2,86*,/,1,-3,-5,4.8*
CCCCn1c2nc3ccccc3nc2c2c(=O)n(CCC)cnc21,-5,-2,/,-3,9,-3,/
CCOc1cc(/C=C2/C(=O)N(c3ccccc3)N=C2C)ccc1OC(=O)c1ccco1,90,78*,/,-1,1,-211,2.7*
O=C(C(=C1N(Cc2ccc(Cl)nc2)CCN1Cc1ccc(Cl)nc1)[N+](=O)[O-])C(Cl)Cl,-6,76*,1,-4,0,2,6.5*
CO[C@@H]1CN(C)C(=O)c2cc(NC(C)=O)ccc2OC[C@@H](C)N(S(C)(=O)=O)C[C@@H]1C,/,/,0,/,/,/,/
Nc1nc(-c2ccco2)nn1C(=O)c1ccccc1,-9,15,/,2,5,13,/
CNC1=C(N(C(C)=O)c2ccc(Br)cc2)C(=O)c2ccccc2C1=O,-5,73*,/,5,8,-135,13*
COc1ccc(N2C(=O)C(Cl)=C(N3CCOCC3)C2=O)cc1,9,74*,0,4,-19,-5,8.7*
CC(C)NC(=O)N(C)C[C@@H]1OCCCC[C@@H](C)Oc2ccc(NC(=O)Cc3ccccc3)cc2C(=O)N([C@@H](C)CO)C[C@@H]1C,/,/,0,/,/,/,/
Cc1c(OCC(=O)Nc2cccnc2)ccc2c3c(c(=O)oc12)CCC3,-2,94*,1,-7,19,3,10*
CC(=O)c1cc(O)c2ccccc2c1O,4,70*,1,-1,30,-41,6.9*
CCCNC(=O)C[C@@H]1CC[C@@H]2[C@H](COc3ccc(NC(=O)c4ccccc4)cc3C(=O)N2C)O1,/,/,-1,/,/,/,/
Cc1ccc(S(=O)(=O)Oc2ccccc2C=C2C(=O)N(C)C(=O)N(C)C2=O)cc1,5,1,0,0,-4,-2,/
CN1CCN(C(=O)c2cc3c(c(-c4cccc(-c5ccccc5F)c4)n2)[C@@H](CCO)N([S@](=O)C(C)(C)C)C3)CC1,/,/,0,/,/,/,/
C[C@H]1CN([C@@H](C)CO)C(=O)c2cc(NC(=O)C3CCCCC3)ccc2O[C@@H]1CN(C)CC1CCCCC1,/,/,0,/,/,/,/
COc1cccc(N2CC(C(=O)Nc3nnc(SCC(=O)c4ccccc4)s3)CC2=O)c1 (configuration not stated),8,94*,-1,/,2,-18,>38
O=S(=O)(CCSc1nc2ccccc2s1)c1nc2ccccc2s1,97,78*,/,4,2,-4,3.6*
O=C(C=Cc1ccccc1)c1ccc([N+](=O)[O-])cc1,/,/,0,/,4,/,/
O=C(NCc1cccnc1)/C(=C\c1ccc(-c2ccc(Br)cc2)o1)S(=O)(=O)c1ccccc1,95,51*,1,0,1,-44,29*
SMILES,Mtb betalactam,RecA intein inh,TcdB GH inh,Mtb UGM inh,MazEF act,Rv3671c inh,GFP chromo cs
COC(=O)COc1c(Cl)cc(C(c2c(C)[nH][nH]c2=O)c2c(C)[nH][nH]c2=O)cc1OC,0,96*,2,-2,-2,/,0.58*
Cc1cc(C)cc(OC(=O)CS(=O)c2ccc(C(F)(F)F)cc2[N+](=O)[O-])c1 (configuration not stated),77,43*,/,0,2,-3,6.3*
CN(Cc1ccc(Cl)cc1)C(=O)CCl,99,63*,0,-2,12,-8,/
N#CC(C#N)=C(Nc1ccc(F)cc1)SCc1cccc(Br)c1,0,55*,0,2,4,0,4.7*
CCN(CC)S(=O)(=O)c1ccc2c(c1)c(=O)c(C(=O)NCc1ccco1)cn2C,2,-2,0,12*,2,-3,/
C/C(CC(=O)Nc1ccccn1)=N\NC(=O)c1ccncc1,99,85*,/,1,/,9,6.8*
C[C@H](CO)N1C[C@H](C)[C@@H](CN(C)C(=O)c2ccc3c(c2)OCO3)Oc2cc(C#Cc3ccccc3F)ccc2S1(=O)=O,/,/,2,/,/,/,/
COc1ccc(/C(=N/OC(C)=O)c2nccc3cc(OC)c(OC)cc23)cc1OC,-5,31*,1,2,4,1,>38
Cc1nn(-c2ccccc2)c2c1C(c1ccc(Br)s1)C(C#N)=C(N)O2 (configuration not stated),/,/,/,/,5,/,/
C/C=C/c1ccc([C@@H]2[C@@H](CO)N(C(=O)c3cnccn3)C23CN(C(=O)C2CCC2)C3)cc1,/,/,-1,/,/,/,/
COc1ccc2nc(SCC(=O)N3CC(=O)Nc4ccccc43)c(C#N)cc2c1,-2,0,/,5,58*,-7,/
N#Cc1c(-c2ccncc2)c2c([nH]c1=S)CCCC2,5,-6,/,0,-4,3,/
C[C@@H]1CN([C@@H](C)CO)C(=O)Cc2cc(NS(=O)(=O)c3ccccc3)ccc2O[C@H]1CN(C)Cc1ccccc1,/,/,0,/,/,/,/
C[C@@H](NC(=O)C[C@@H]1CC[C@H]2[C@@H](COC[C@@H](O)CN2C)O1)c1ccccc1,/,/,-1,/,/,/,/
C[C@@H]1CN([C@@H](C)CO)C(=O)c2cc(/C=C/c3ccccc3)cnc2O[C@H]1CN(C)S(=O)(=O)c1cn(C)cn1,/,/,0,/,/,/,/
COc1ccc(S(=O)(=O)N(C)C[C@H]2Oc3ccc(NS(=O)(=O)c4ccc(F)cc4)cc3CC(=O)N([C@@H](C)CO)C[C@@H]2C)cc1,/,/,0,/,/,/,/
